Active and inactive are the calls of the source. Entries that show only a call come without a potency. Calls follow the shape of the dose curve; as a rule, active = well fitted activation curve with a large enough effect in the repeat runs; inconclusive = weak or mixed curves; inactive = flat fitted curve, though single readings scatter.
Experiment: Caspase-3/7 induction in CHO-K1 cells by small molecules, qHTS assay (AID 1346980); also: nearly all actives have a fitted effect of over 15% in size
Conditions: CHO-K1 caspase-3/7 induction, Caspase-Glo luminescence, 17 h; series mostly up to 92.4 µM
Text: National Center for Advancing Translational Sciences [NCATS]
NIH Chemical Genomics Center [NCGC]
U.S. Environmental Protection Agency [EPA]
National Institutes of Environmental Health Sciences [NIEHS]
National Toxicology Program [NTP]
Apoptosis is a process of programmed cell death and plays a central role in the development of multicellular organisms. It is a highly regulated process and induces cell death by activating caspases, which are the members of cysteine aspartic acid-specific protease (caspase) family. Caspases involved in apoptosis are classified by their mechanism of action as initiator caspases (caspase-2, -8, -9 and -10) and executioner caspases (caspase-3, -6, and -7). Inhibition of apoptosis results in number of cancers, autoimmune diseases, inflammatory diseases and viral infection. To identify small molecule compounds that induce apoptosis, a homogeneous, luminescent Caspase-Glo 3/7 assay was used. Wild type CHO-K1 cells were used to screen Tox21 libraries for identifying caspase-3/7 activity inducers.
CHO-K1 cells were dispensed at 1,500 per well in 5uL of culture medium into white solid bottom 1536-well plates (Corning Life Sciences, Corning, NY) using a Multidrop Combi (Thermo Scientific, Waltham, MA) dispenser. The assay plates were incubated at 37 C and 5% CO2 for 5hr, and then 23nL of compounds dissolved in DMSO and positive control were transferred using a Pintool station (Wako, San Diego, CA). The assay plates were incubated at 37C and 5% CO2 for 17hr. For caspase-3/7 activity read, 4uL of Caspase-Glo 3/7 reagent (Promega Corporation, Madison, WI) was added to each well of the assay plates using Flying Reagent Dispenser (FRD, Aurora Discovery, San Diego, CA) and incubated the assay plates at room temperature for 30min. The luminescence signal was quantified using a ViewLux plate reader (Perkin Elmer, Shelton, CT).
Potency is read from the fitted curve at half-maximal effect.

| Compound | Potency |
| --- | --- |
| c1ccc2nc(N3CCNCC3)ccc2c1 | inactive |
| CCCCC(CC)COC(=O)c1ccccc1C(=O)OCC(CC)CCCC (stereo not given) | inactive |
| S=C=Nc1ccccc1 | inactive |
| Clc1ccc(C2(Cn3cncn3)OCCO2)c(Cl)c1 | inactive |
| CC1CN1 (stereo not given) | inactive |
| C[C@]12C/C(=C/O)C(=O)C[C@@H]1CC[C@@H]1[C@@H]2CC[C@@]2(C)[C@H]1CC[C@]2(C)O | inactive |
| N#CC(C#N)=NNc1cccc(Cl)c1 | inactive |
| CCCCCCCc1ccc(O)cc1 | inactive |
| N#CSCc1ccccc1 | inactive |
| CC1CCCC1 | inactive |
| COP(=S)(OC)Oc1ccc([N+](=O)[O-])c(C)c1 | inactive |
| C=C(C)C(=O)[O][Sn]([CH2]CCC)([CH2]CCC)[CH2]CCC | 433 nM (active) |
| CC(=O)O.CC(=O)O.CC(=O)O.CC(=O)O.CC(=O)O.CC(=O)O.CC(=O)O.O.O.[Cr].[Cr].[Cr] | inactive |
| COc1ccc2c(c1OC)C(=O)O[C@@H]2[C@H]1c2cc3c(cc2CCN1C)OCO3 | inactive |
| [O-][Cl+3]([O-])([O-])O | inactive |
| ClC1=C(Cl)[C@]2(Cl)[C@@H]3[C@H]4C[C@H]([C@@H]5O[C@H]45)[C@@H]3[C@@]1(Cl)C2(Cl)Cl | inactive |
| CC#C[C@]1(O)CC[C@H]2[C@@H]3C[C@H](C)C4=CC(=O)CC[C@]4(C)[C@H]3CC[C@@]21C | inactive |
| CC(Cl)CCl (stereo not given) | inactive |
| CC(C)N(C(=O)CCl)c1ccccc1 | inactive |
| Cc1ccccc1OP(=O)(Oc1ccccc1C)Oc1ccccc1C | inactive |

| Compound | Potency |
| --- | --- |
| CN1CCc2cc3c(cc2C1O)OCO3 (stereo not given) | inactive |
| [Cl-].[Cl-].[Sn+2] | inactive |
| Cc1ccc(C)c2ccccc12 | inactive |
| O=[N+]([O-])[O-].[Tl+] | inactive |
| CCC(C)Nc1c([N+](=O)[O-])cc(C(C)(C)C)cc1[N+](=O)[O-] (stereo not given) | inactive |
| CNC(=O)Oc1cc(C)cc(C(C)C)c1 | inactive |
| CCC[CH2][Sn]([CH2]CCC)([CH2]CCC)[O][Sn]([CH2]CCC)([CH2]CCC)[CH2]CCC | 671 nM (active) |
| c1ccc(N=NNc2ccccc2)cc1 | inactive |
| Cc1c([N+](=O)[O-])cc2c(c1[N+](=O)[O-])C(C)(C)CC2(C)C | inactive |
| CSC(C)(C)/C=N/O | inactive |
| Oc1cc(Cl)c(Cl)c(Cl)c1Cl | inactive |
| CC(Cc1ccc(O)cc1)NCC(O)c1cc(O)cc(O)c1 (stereo not given) | inactive |
| NC(=O)C(Cl)Cl | inactive |
| O=c1[nH]c2cc(Cl)ccc2n1C1CCNCC1 | inactive |
| N#CCCl | inactive |
| CC[C@]1(O)CC[C@H]2[C@@H]3CCC4=CCCC[C@@H]4[C@H]3CC[C@@]21C | inactive |
| COc1cnc(OC)n2nc(NS(=O)(=O)c3c(OCC(F)F)cccc3C(F)(F)F)nc12 | inactive |
| CC(C)Br | inactive |
| Nc1cc(Cl)ccc1Cl | inactive |
| CN(C)c1ccc(N)cc1 | inactive |

Reference: PubChem BioAssay (Tox21)
